“And” between values parts separate entries of the source, which are not always exact repeats. Identical values can stand only once. Inconclusive results are not listed. The source made the active and inactive calls. Unless noted, the call rests on the fitted dose curve; in most records, active means well fitted curve in the direction sought with a large enough effect; inconclusive means small, poorly fitted or top-dose-only effect, or another doubt; inactive means no such curve, though single readings can be large; an effect the other way counts as inactive or inconclusive.
Tests used:
[1] = qHTS Assay for Lipid Storage Modulators (AID 1519; calls by dose curve; on activity change, negative = inhibition: on the % scale 0 is the no-effect control and ±100 the full control effect); conditions: Drosophila S3 cells, BODIPY lipid droplet/cell ratio, laser cytometry, cells loaded with oleic acid
How it was run: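 Cells seeded at 5,000 per well were treated with compounds over a concentration series and loaded with oleic acid (400 uM, as added). Lipid droplet fluorescence (488 nm excitation, 500-530 nm channel) was read by laser-scanning cytometry and normalized to 20 uM Triacsin C.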

[2] = molecular target: DNA repair nuclease/redox regulator APEX1 (Homo sapiens) (UniProt P27695); assay: qHTS Validation Assay for Inhibitors of the Human Apurinic/apyrimidinic Endonuclease 1 (APE1) (AID 1705;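 further: TAMRA fluorescence gain over two minutes as APE1 cuts a quenched THF abasic duplex; on the % scale 0 is the no-effect control and ±100 the full control effect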)
Sequence of DNA repair nuclease/redox regulator APEX1 (Homo sapiens) (P27695 whole entry, looked up): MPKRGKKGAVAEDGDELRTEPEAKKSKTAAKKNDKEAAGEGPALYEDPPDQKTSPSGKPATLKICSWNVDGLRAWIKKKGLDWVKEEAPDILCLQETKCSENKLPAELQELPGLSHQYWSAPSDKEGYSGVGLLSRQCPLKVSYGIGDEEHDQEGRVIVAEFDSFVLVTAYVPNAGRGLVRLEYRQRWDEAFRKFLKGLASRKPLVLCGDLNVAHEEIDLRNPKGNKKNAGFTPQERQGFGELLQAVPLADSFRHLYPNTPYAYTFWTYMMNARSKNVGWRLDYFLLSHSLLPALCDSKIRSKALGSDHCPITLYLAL
How it was run: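 Endonuclease activity of human APE1 is followed as dequenching when the enzyme incises a tetrahydrofuran abasic site in a short duplex labelled 5'-TAMRA/3'-BHQ-2 (50 nM final), after 15 min enzyme–compound preincubation at room temperature.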

[3] = Counterscreen for APE1 Inhibitors: Fluorescent Dye Displacement Validation Assay (AID 1707);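 further: plate controls were ThO with dsDNA and no compound for no effect and ThO without dsDNA for full effect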
How it was run: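 Assay buffer: Tris-HCl pH7.5 with 50mM NaCl, 2 mM MgCl2, 0.01% Tween-20. Dye 250 nM, duplex 50 nM final. Readout: decrease in ThO endpoint fluorescence, 480 nm excitation, 540 nm emission.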

[4] = molecular target: Endonuclease 4 (Escherichia coli (strain K12)) (UniProt P0A6C1); assay: Counterscreen for APE1 Inhibitors: qHTS Validation Assay for Inhibitors of Endonuclease IV (AID 1708); further: on the % scale 0 is the no-effect control and ±100 the full control effect
How it was run: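 E. coli EndoIV at 2 nM final, preincubated 15 min at room temperature with compound, then 50 nM TAMRA/BHQ-2 THF abasic-site duplex added. Buffer: 50 mM Tris-HCl pH 7.5, 50 mM NaCl, 2 mM MgCl2, 1 mM DTT, 0.01% Tween-20. Kinetic fluorescence increase, third minus first read.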

[5] = qHTS for differential inhibitors of proliferation of Plasmodium falciparum line 7G8 (AID 1815);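 further: parasite growth measured after three days of incubation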; further: potency means the concentration at half of the fitted maximal effect;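 on activity change, negative = inhibition: plate controls were vehicle wells for no effect and reference inhibitor wells for full effect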
[6] = qHTS for differential inhibitors of proliferation of Plasmodium falciparum line GB4 (AID 1816); conditions: Potency: Plasmodium falciparum GB4 proliferation inhibition;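 further: parasite growth measured after 72 h incubation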; further: potency means the concentration at half of the fitted maximal effect;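 on activity change, negative = inhibition: 0% = vehicle DMSO and -100% = reference inhibitor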
[7] = qHTS for differential inhibitors of proliferation of Plasmodium falciparum line 3D7 (AID 1876); further: potency means the concentration at half of the fitted maximal effect
[8] = qHTS for differential inhibitors of proliferation of Plasmodium falciparum line D10 (AID 1877);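 further: parasites grown with compound for 72 h before DNA staining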; further: potency means the concentration at half of the fitted maximal effect;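 on activity change, negative = inhibition: plate controls were vehicle wells for no effect and reference inhibitor wells for full effect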
[9] = qHTS for differential inhibitors of proliferation of Plasmodium falciparum line Dd2 (AID 1882); conditions: Potency: Plasmodium falciparum Dd2 proliferation inhibition; further: nearly all actives have a fitted effect of over 65% in size; further: potency means the concentration at half of the fitted maximal effect;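 on activity change, negative = inhibition: plate controls were DMSO vehicle for no effect and 0.29 µM artemisinin for full effect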
How it was run: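 Dd2-infected erythrocytes (0.3% parasitemia, 2.5% hematocrit final) incubated with compound 72 h at 37 C, 5% CO2; lysed with saponin/Triton buffer containing SYBR Green I, incubated overnight in the dark, then read by fluorescence (485/535 nm). Normalized to 0.29 uM artemisinin and DMSO.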

[10] = qHTS for differential inhibitors of proliferation of Plasmodium falciparum line W2 (AID 1883); conditions: Potency: Plasmodium falciparum W2 proliferation inhibition;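 further: parasites grown with compound for 72 h before lysis and staining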; further: potency means the concentration at half of the fitted maximal effect;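 on activity change, negative = inhibition: 0% = vehicle wells and -100% = control inhibitor wells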
[11] = qHTS for differential inhibitors of proliferation of Plasmodium falciparum line HB3 (AID 1886); conditions: Potency: Plasmodium falciparum HB3 proliferation inhibition;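 further: parasites grown with compound for 72 h before SYBR Green readout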; further: potency means the concentration at half of the fitted maximal effect;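 on activity change, negative = inhibition: plate controls were vehicle for no effect and reference inhibitor for full effect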
[12] = Cell Viability - LYMP2-020 (AID 986);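 further: plate controls were DMSO only for no effect and tetraoctylammonium bromide at 92 µM for full effect; nearly all actives have a fitted effect of over 55% in size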
How it was run: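 Human lymphoblastoid LYMP2-020 cells (2500/well) preincubated 5 h at 37 C, then treated 24 h at 37 C. Viability measured as intracellular ATP by CellTiter-Glo luminescence after 30 min at room temperature; AC50 from Hill fits.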

[13] = Cell Viability - LYMP2-022 (AID 987);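 further: 0% = DMSO alone and full effect = tetraoctylammonium bromide at 92 µM; nearly all actives have a fitted effect of over 55% in size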
How it was run: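 LYMP2-022 lymphoblastoid cells (2500/well, complete medium) were treated with compounds for 24 hours at 37 C; intracellular ATP was then read by CellTiter-Glo luminescence after 30 min at room temperature. AC50 values were derived from Hill-equation fits.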

[14] = Cell Viability - LYMP2-024 (AID 988);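 further: plate controls were DMSO only for no effect and 92 µM tetraoctylammonium bromide for full effect; nearly all actives have a fitted effect of over 60% in size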
How it was run: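 Human lymphoblastoid LYMP2-024 cells (2500/well) rested 5 hr, then treated with compound for 24 hr at 37 C in complete medium. Viability was measured as intracellular ATP by CellTiter-Glo luminescence. AC50 values came from Hill-equation fits.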

[15] = Cell Viability - LYMP2-026 (AID 989); further: on the % scale 0 is the no-effect control and ±100 the full control effect; nearly all actives have a fitted effect of over 50% in size
How it was run: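 Human lymphoblastoid LYMP2-026 cells, 2500/well, exposed to compound 24 h at 37 C in complete medium. Viability as intracellular ATP by CellTiter-Glo luminescence; AC50 from Hill fits of qHTS concentration-response.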

[16] = molecular target: Alpha-galactosidase A (Homo sapiens) (UniProt P06280); assay: Counterscreen for Glucocerebrosidase Inhibitors: qHTS Assay for Human alpha-Galactosidase at pH 4.5 (AID 992); further: 0% is about no effect
Sequence of Alpha-galactosidase A (Homo sapiens) (P06280 whole entry, looked up): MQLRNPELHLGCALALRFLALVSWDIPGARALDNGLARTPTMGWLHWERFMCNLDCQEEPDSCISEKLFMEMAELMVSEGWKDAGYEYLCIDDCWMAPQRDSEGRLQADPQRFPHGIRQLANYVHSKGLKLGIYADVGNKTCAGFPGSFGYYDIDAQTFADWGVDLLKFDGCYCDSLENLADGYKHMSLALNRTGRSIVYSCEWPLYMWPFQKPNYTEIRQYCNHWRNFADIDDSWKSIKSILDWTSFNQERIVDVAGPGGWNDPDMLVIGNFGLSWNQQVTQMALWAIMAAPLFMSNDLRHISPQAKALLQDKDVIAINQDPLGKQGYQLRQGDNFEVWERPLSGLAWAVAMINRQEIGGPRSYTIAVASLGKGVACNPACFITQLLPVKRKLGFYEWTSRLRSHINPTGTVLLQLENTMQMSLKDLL
How it was run: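 Concentration-response curves (0.7 nM to 77 uM final) were modeled with the Hill equation to give AC50. Reactions: 2 nM enzyme, 80 uM fluorogenic alpha-galactoside, pH 4.5 citric acid buffer, 20 min, room temperature.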

[17] = Cell Viability - LYMP1-002 - Assay at 40 hr (AID 994);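 further: 0% = DMSO only and full inhibition = 92 µM tetraoctylammonium bromide; nearly all actives have a fitted effect of over 60% in size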
How it was run: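 LYMP1-002 human lymphoblastoid cells (2500/well, complete medium) were treated with compounds for 40 hr at 37 C. Intracellular ATP was measured by CellTiter-Glo luminescence, and AC50 values came from Hill-equation fits of concentration-response data; tetraoctylammonium bromide was the positive control.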

[18] = molecular target: alpha-glucosidase (Oryza sativa, rice) (UniProt Q653V4); assay: Counterscreen for Glucocerebrosidase Inhibitors: qHTS Assay for Rice alpha-Glucosidase at pH 5.0 (AID 997);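 further: 0% = full activity with enzyme and -100% = basal without enzyme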
How it was run: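 Rice alpha-glucosidase (4 nM final) with 400 uM 4-methylumbelliferyl-alpha-D-glucopyranoside in citrate buffer pH 5.0, 20 min at room temperature, stopped at pH 10; fluorescence 365/440 nm, compounds 0.7 nM–77 uM, AC50 from Hill fits.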

[19] = measured here: cell count channel max response
[20] = measured here: lipid channel max response

CC(C)(Oc1ccc(C2CC2(Cl)Cl)cc1)C(=O)O (configuration not stated)
inactive: activity change, negative = inhibition ([1]; at 57.5 µM (top of the series)) 1.98% | Potency [2] | Potency [3] | Potency [4] | Potency [5] | Potency [6] | Potency [7] | Potency [8] | Potency [9] | Potency [10] | Potency [11]
-18.9%: max response [1, 19]
-26.3%: max response [1, 20]

CCC1(c2ccccc2)C(=O)NCNC1=O
inactive: outcome [12] | outcome [13] | outcome [14] | outcome [15] | outcome [16] | Potency [17] | outcome [18] | activity change, negative = inhibition ([1]; at 25.7 µM (top of the series)) -1.4% | activity change, negative = inhibition ([1]; at 57.5 µM (top of the series)) 0.988% and 9.51% | Potency [3] | Potency [4] | Potency [5] | Potency [6] | Potency [7] | Potency [8] | Potency [9] | Potency [10] | Potency [11]
4.93% and -20.9% and 16.1%: max response [1, 19]
2.59% and -19% and 28.8%: max response [1, 20]

NC(=O)OCC(COC(N)=O)c1ccccc1
inactive: outcome [16] | outcome [18] | activity change, negative = inhibition ([1]; at 57.5 µM (top of the series)) -4.42% | Potency [2] | Potency [3] | Potency [4] | Potency [5] | Potency [6] | Potency [7] | Potency [8] | Potency [9] | Potency [10] | Potency [11]
-0.783%: max response [1, 19]
-3.41%: max response [1, 20]

CN1C(C(=O)Nc2ccccn2)=C(O)c2ccccc2S1(=O)=O
active: Potency [10] 10 µM
-3.03%: max response [1, 20]
-1.41%: max response [1, 19]
inactive: outcome [16] | activity change, negative = inhibition ([1]; at 25.7 µM (top of the series)) -1.27% | Potency [2] | Potency [3] | Potency [4] | Potency [7] | Potency [8] | Potency [9] | Potency [11]

COC(=O)Nc1nc2ccc(C(=O)c3cccs3)cc2[nH]1
inactive: outcome [16] | activity change, negative = inhibition ([1]; at 25.7 µM (top of the series)) -7.22% | activity change, negative = inhibition ([1]; at 57.5 µM (top of the series)) 1.19% | Potency [2] | Potency [3] | Potency [4] | Potency [9]
-12.3% and 9.44%: max response [1, 20]
-4.31% and 9.27%: max response [1, 19]

Cc1cc(C(C)(C)C)c(O)c(C)c1CC1=NCCN1
inactive: outcome [16] | outcome [18] | activity change, negative = inhibition ([1]; at 25.7 µM (top of the series)) -3.48% | activity change, negative = inhibition ([1]; at 57.5 µM (top of the series)) -2.77% and 10.3% | Potency [2] | Potency [3] | Potency [4] | Potency [9]
active: Potency [10] 12.6 µM
-11.5% and -13.2% and 34.1%: max response [1, 19]
-16% and -15.4% and 53.3%: max response [1, 20]

Fc1ccc([C@@H]2CCNC[C@H]2COc2ccc3c(c2)OCO3)cc1
inactive: outcome [16] | activity change, negative = inhibition ([1]; at 57.5 µM (top of the series)) -0.973% | Potency [2] | Potency [3] | Potency [4]
active: Potency [5] 5.62 µM | Potency [6] 5.01 µM | Potency [7] 7.08 µM | Potency [8] 12.6 µM | Potency [9] 11.2 µM | Potency [10] 3.55 µM | Potency [11] 7.08 µM
-18.8%: max response [1, 20]
-19.9%: max response [1, 19]

O=C(CCCN1CCC(O)(c2ccc(Cl)cc2)CC1)c1ccc(F)cc1
-10.1% and 21.7%: max response [1, 20]
inactive: outcome [16] | activity change, negative = inhibition ([1]; at 25.7 µM (top of the series)) 0.51% | activity change, negative = inhibition ([1]; at 57.5 µM (top of the series)) 7.71% | Potency [2] | Potency [3] | Potency [4]
-8.83% and 9.42%: max response [1, 19]

Reference: PubChem BioAssay (NCATS)
